Experimental data as given in PubChem BioAssay (NCATS).
Inconclusive results are not listed. A number with no mark means an inactive call. Active and inactive are the calls of the source. Calls follow the shape of the dose curve; as a rule, active = well fitted cell-killing curve with a large enough effect; inconclusive = small, poorly fitted or top-dose-only effect, or effect the other way; inactive = no such curve, though single readings can be large or run the other way.

Assay: Quantitative highthroughput screen to assess conditional lethalithy of NOMO1 cells grown in Human Plasma-Like Medium with dialyzed fetal bovine serum (HPLM+ds) (AID 1963878); also: nearly all actives have a fitted effect of over 35% in size
Conditions: NOMO1 AML cells in HPLM+ds, CellTiter-Glo viability, 48 h; series mostly up to 45.8 µM; viability: at the top concentration
Description: Assay Provider: Jason Cantor Ph.D.
Department of Biochemistry
University of Wisconsin-Madison, Madison, WI, USA
Chemical screening studies have identified drug sensitivities across hundreds of cancer cell lines but most putative therapeutics fail to translate. Discovery and development of drug candidates in models that more accurately reflect nutrient levels in human blood is a major challenge. Here we performed high-throughput screens in conventional versus Human Plasma-Like Medium (HPLM) to identify compounds that were "missed" when screening using the artificial culture condition. Sets of conditional anticancer compounds spanned phases of clinical development and included non-oncology drugs were assessed. […] We also traced conditional phenotypes for several chemotherapeutics to availability of HPLM-specific metabolites and confirmed others for compounds whose reported targets are encoded by nonessential genes. Our findings establish generalizable strategies for exploiting conditional lethality in HPLM to reveal therapeutic candidates and mechanisms of action in cancer cells.
Described herein are the results of each viability screens against three cell lines: NOMO1 (an acute myeloid leukemia cell line); P12-Ichikawa (a T-cell acute lymphoblastic leukemia); and SEM (a B-cell ALL). Each assay was screened using 3 different cell culture media: homemade human plasma-Like medium with 10% dialyzed fetal bovine serum (HPLM+ds); RPMI1640 with 10% untreated FBS and 5mM glucose (RPMI+s); and RPMI1640 with 10% dialyzed fetal bovine serum and 5 mM glucose (RPMI+ds).
PROTOCOL TABLE (as described by Inglese J, Shamu CE and Guy RK. 2007)
SEQUENCE No. (e.g., 1, 2, 3, etc.); […] (e.g., Cells, Incubation, Reagent, etc.); VALUE and DESCRIPTION.
1; Cells; 5 uL; white, solid bottom 1536-well Greiner assay plate.
2; Compounds; 23 nL; Kalypsis pin tool (Wako USA) equipped with a 1536-well pin head to transfer to the assay plates.
3; Incubation; 48 hours; 37C incubation.
4; Reagent; 3 uL; CellTiter Glo (Promega).
5; Incubation; 5 min, room temperature
6; Detection; Luminescence, Viewlux PerkinElmer.
NOTES (numbers refer to Sequence numbers above)
1. Briefly, 5 ul of cell reagent was dispensed using a Multidrop Combi Dispenser. The NOMO1 and SEM cells were plated at 500 cells/well and the P12-Ichikawa line at 1000 cells/well.
2. After seeding the cells, 23 nL of MIPE 4.1 library compounds (in DMSO) were added to each plate using a Kalypsys 1536 Pintool dispenser. Bortezomib at final concentration of […] and DMSO were added to each plate as positive and negative controls respectively. For each screen, MIPE 4.1 compounds were added over an eleven-point concentration range […] in 3-fold dilutions.
3. Each plate was covered with a stainless steel gasketed lid to prevent evaporation and incubated for 48 hour at 37C, 95% relative humidity, and 5% CO2.
4-5. Three microliter CellTilter-GloTM luminescent substrate mix (Promega) reagent was added to the assay plate and incubated at room temperature for 5 min.
6. The luminescence signal was measured using a ViewLux (PerkinElmer) multiplate reader with a 2 second exposure time per plate. Data for each compound were normalized as percent viability such that measurements for DMSO and the empty well controls in each plate were defined as 100% and 0%, respectively.
Potency is read from the fitted curve at half-maximal effect.

| Structure (SMILES) | viability [%] | Potency |
| --- | --- | --- |
| COc1ccc(C(CN(C)C)C2(O)CCCCC2)cc1 (stereo not given) | 98.3 |  |
| C#CCN(C)[C@H](C)Cc1ccccc1 | 82.2 |  |
| CN[C@@H]1Cc2cccc3[nH]c(=O)n(c23)C1 | 93.2 |  |
| N[C@@H](Cc1ccc(N(CCCl)CCCl)cc1)C(=O)O |  | 7.43 µM (active) |
| CC(N[C@H]1C[C@H]1c1ccccc1)c1ccc2c(c1)OCCO2 (stereo not given in full) | 101 |  |
| COC[C@@H](NC(C)=O)C(=O)NCc1ccccc1 |  | 18.7 µM (active) |
| CNC(=O)c1ccc(N2C(=S)N(c3ccc(C#N)c(C(F)(F)F)c3)C(=O)C23CCC3)cc1F | 110 |  |
| O=c1[nH]c2ccccc2n1CCCN1CCC(n2c(=O)[nH]c3cc(Cl)ccc32)CC1 | 78.3 |  |
| CN(C)CCc1ccc(O)cc1 | 94.3 |  |
| CC[C@@]1(O)C(=O)OCc2c1cc1n(c2=O)Cc2cc3ccccc3nc2-1 |  | 0.0662 µM (active) |
| O=C(Oc1ccc([N+](=O)[O-])cc1)N1CCN(Cc2cccc(Oc3ccccc3)c2)CC1 | 101 |  |
| C[C@@H]1[C@H](O)[C@@H](C)C=CC=CCCC=CC=CC=CC=C[C@H](O[C@H]2O[C@@H](C)[C@H](O)[C@@H](N)[C@@H]2O)CC2O[C@](O)(C[C@@H](O)[C@H](O)CC[C@@H](O)C[C@@H](O)C[C@@H](O)CC(=O)O[C@H]1C)C[C@H](O)[C@H]2C(=O)O | 106 |  |
| CC(C)(C)c1cc(C=C(C#N)C#N)cc(Br)c1O | 84.4 |  |
| CC(=Cc1csc(C)n1)[C@@H]1C[C@H]2O[C@]2(C)CCC[C@H](C)[C@@H](O)[C@@H](C)C(=O)C(C)(C)[C@@H](O)CC(=O)O1 | 27.6 |  |
| CC[C@H]1C=CC=CC[C@@H](C)[C@H](O)[C@@](C)(O)C(=O)[C@@H](C)[C@H](O)[C@@H](C)C(=O)[C@@H](C)[C@H](O)[C@@H](C)C=CC(=O)O[C@@H]2[C@@H](C)[C@H](CC1)O[C@]1(CC[C@H](C)[C@H](C[C@@H](C)O)O1)[C@H]2C |  | 2.64 µM (active) |
| CC[C@@H](C(N)=O)N1CCCC1=O | 94.2 |  |
| CC1(N2CCC(n3c([C@@H]4CCCNC4)nc4ccccc43)CC2)CCCCCCC1 |  | 13.2 µM (active) |
| COc1cc(C(=O)N2CC[C@@H](O)[C@@H](N)C2)cc2nc(-c3cc4ccccc4n3CC3CC3)n(C)c12 |  | 0.234 µM (active) |
| CC1=C(O)C(=O)C=C2C1=CC=C1[C@@]2(C)CC[C@@]2(C)[C@@H]3C[C@](C)(C(=O)O)CC[C@]3(C)CC[C@]12C |  | 2.96 µM (active) |
| O=c1[nH]c2ccccc2n1C1CCN(Cc2ccc(-c3[nH]c4cc5ncnc5cc4nc3-c3ccccc3)cc2)CC1 | 83.9 |  |

| Structure (SMILES) | viability [%] | Potency |
| --- | --- | --- |
| O=C(O)C(=O)c1cn(Cc2ccccc2)c2ccc(-c3ccc(OC(F)(F)F)cc3)cc12 | 97.1 |  |
| C=C[C@@H]1CN2CCC1C[C@@H]2[C@@H](O)c1ccnc2ccccc12 (stereo not given in full) | 94.5 |  |
| Cc1cc(SCc2sc(-c3ccc(C(F)(F)F)c(F)c3)nc2C)ccc1OCC(=O)O | 97 |  |
| CCOC(=O)c1cncn1[C@H](C)c1ccccc1 | 99.7 |  |
| COC[C@H]1OC(=O)c2coc3c2[C@@]1(C)C1=C(C3=O)[C@@H]2CC[C@H](O)[C@@]2(C)C[C@@H]1OC(C)=O |  | 13.2 µM (active) |
| CN(C)[C@@H]1C(=O)C(C(N)=O)=C(O)[C@@]2(O)C(=O)C3=C(O)c4c(O)cccc4[C@@](C)(O)[C@H]3C[C@@H]12 | 105 |  |
| CC(C)[C@]12O[C@@H]1[C@@H]1O[C@]13[C@]1(O[C@H]1C[C@@H]1C4=C(CC[C@@]13C)C(=O)OC4)[C@H]2O |  | 0.0012 µM (active) |
| CSCC[C@@H](NC(=O)[C@@H](Cc1ccccc1)NC(=O)CNC(=O)CNC(=O)[C@@H](N)Cc1ccc(O)cc1)C(=O)O | 106 |  |
| Cn1cc(C2=C(c3cn(C4CCN(Cc5ccccn5)CC4)c4ccccc34)C(=O)NC2=O)c2ccccc21 | 115 |  |
| Cn1c(CCCC(=O)O)nc2cc(N(CCCl)CCCl)ccc21 | 104 |  |
| C[C@@H]1C[C@@H]([C@H](O)CC2CC(=O)NC(=O)C2)C(=O)[C@@H](C)C1 |  | 1.18 µM (active) |
| c1ccc2c(CN3CCNCC3)cccc2c1 | 80.8 |  |
| CC(NC(C)(C)C)C(=O)c1cccc(Cl)c1 (stereo not given) |  | 5.9 µM (active) |
| COC1(CS(=O)c2ccccc2)CCN(CCc2c[nH]c3ccc(F)cc23)CC1 (stereo not given) |  | 26.4 µM (active) |
| C[C@H]1CCCC=CC2C[C@H](O)C[C@@H]2[C@H](O)C=CC(=O)O1 (stereo not given in full) | 2.85 |  |
| CC=C(C)C(=O)N[C@@H](c1ccccc1)[C@@H](O)C(=O)O[C@H]1C[C@@]2(O)[C@@H](OC(=O)c3ccccc3)[C@@H]3[C@]4(OC(C)=O)CO[C@@H]4C[C@H](O)[C@@]3(C)C(=O)[C@H](OC(C)=O)C(=C1C)C2(C)C | 20.8 |  |
| C[C@H]([C@H](O)CCC(C)(C)O)[C@H]1CC[C@@]2(O)C3=CC(=O)[C@@H]4C[C@@H](O)[C@@H](O)C[C@]4(C)[C@@H]3CC[C@]12C | 108 |  |
| C1=C2CCCN[C@H]2[C@@H]2C[C@H]1[C@@H]1CCCCN1C2 | 79.2 |  |
| C[C@]12COC(=O)C[C@@H]1CC[C@@H]1[C@H]2CC[C@@]2(C)[C@H]1CC[C@]2(C)O | 82.9 |  |
| COc1cc(OC)c(OC)cc1C=O | 78.7 |  |
